# Tested on: CSNK1E
# Details: concentration: 1 μM, replicates: in singlicate; n = 1
# 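Further: KINOMEscan kinase panel screen.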
row,Structure (SMILES),%Inh [%]
1,Cl.c1ccc(-c2ccc3c(Nc4ccc5[nH]ncc5c4)ccnc3c2)nc1 [GW440137],41
2,Cl.NC(=O)c1cccc(Nc2nccc(Nc3ccc(Oc4c(Cl)cccc4Cl)c(Cl)c3)n2)c1 [GW659009],0
3,O=C(Nc1cccc(-c2nn3ncccc3c2-c2ccnc(Nc3ccccc3)n2)c1)c1c(F)cccc1F [GSK198271],85
4,COC(=O)Nc1nc2ccc(Oc3ccc(NC(=O)Nc4cc(C(F)(F)F)ccc4F)cc3)cc2n1C.Cl [GW692089],0
5,Oc1cc(Nc2ccnc3cc(I)ccc23)ccc1F [GW552771],16
6,CC(C)c1nc(-c2cccc(NS(=O)(=O)c3c(F)cccc3F)c2F)c(-c2ccnc(Nc3ccc(N4CCOCC4)nc3)n2)s1 [GSK2008607],4
7,CCn1c(-c2nonc2N)nc2c(C#CC(C)(C)O)nc(OC[C@H](N)c3ccccc3)cc21 [GSK943949],15
8,CC(C)(C)c1ccc2nccc(Nc3cccc(O)c3)c2c1 [GW856795],0

# Source: paper PMC5540273 (PLoS ONE, 2017)
